Data reported in PubChem BioAssay (NCI).
About 79,000 compounds went through this panel and 15% of them were active in at least one assay; those are over-represented in the sample as a whole. A number with no mark means an inactive call. The source made the active and inactive calls. No stated cut-off is given here; in the data, active means growth inhibition above about 70%; inactive means the rest.

Key:
[1] = NCI Yeast Anticancer Drug Screen. Data for the rad50 strain (AID 155);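 further: 0% = growth of vehicle-only cultures of the same strain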; conditions: S. cerevisiae rad50 strain growth inhibition; at 50.0 µM; active compounds read high
Method in brief: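 DNA repair mutant yeast, compound exposure, growth read-out; inhibition is taken relative to vehicle.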

[2] = NCI Yeast Anticancer Drug Screen. Data for the mec2-1 strain (AID 157); conditions: S. cerevisiae mec2-1 strain, at 50.0 µM, active compounds read high
Method in brief: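 Test agents were screened against the mec2-1 yeast strain, with defined DNA repair or cell cycle alteration. Growth was scored as inhibition against vehicle-only controls.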

[3] = NCI Yeast Anticancer Drug Screen. Data for the sgs1 mgt1 strain (AID 161);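 further: 0% = growth of cultures given vehicle only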; conditions: S. cerevisiae sgs1 mgt1 strain, at 50.0 µM, active compounds read high
Method in brief: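 Mutant yeast exposed to compound; growth scored against vehicle-only wells.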

[4] = NCI Yeast Anticancer Drug Screen. Data for the cln2 rad14 strain (AID 165);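 further: 0% = growth equal to vehicle treated cultures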; conditions: S. cerevisiae cln2 rad14 strain, at 50.0 µM, active compounds read high
Method in brief: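 Growth of compound-exposed yeast (cln2 rad14 genotype) measured and expressed as inhibition relative to vehicle.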

[5] = NCI Yeast Anticancer Drug Screen. Data for the bub3 strain (AID 167); conditions: S. cerevisiae bub3 mutant strain, at 50.0 µM, active compounds read high
Method in brief: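 In this screen, a yeast mutant lacking normal mitotic checkpoint function is challenged with compound. Relative growth versus vehicle gives the inhibition value.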

[6] = NCI Yeast Anticancer Drug Screen. Data for the mlh1 rad18 strain (AID 175); conditions: S. cerevisiae mlh1 rad18 strain growth inhibition; at 50.0 µM; active compounds read high
Method in brief: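 In this whole-cell yeast screen, a strain with altered DNA damage repair is challenged with compound, and its growth is measured against matched vehicle-treated controls.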

Structure (SMILES) | growth inhibition [1] [%] | growth inhibition [2] | growth inhibition [3] [%] | growth inhibition [4] [%] | growth inhibition [5] [%] | growth inhibition [6] [%]
O=C(OCC1CCCN2CCCCC12)c1ccncc1 (stereo not given) | 4.9 | 2.9% | 48.4 | 15.4 | 34.3 | 2.35
O=P(c1ccccc1)(c1ccccc1)c1ccccc1.O=P(c1ccccc1)(c1ccccc1)c1ccccc1.O=S(=O)(O)O.[Fe] | -8.3 | 3.45% | 9.35 | 17.6 | 23.6 | 8.2
CCC1(O)N=C(c2ccccc2)c2ccccc2-n2cccc21 (stereo not given) | 1.7 | 4.25% | 8.65 | 0.55 | 2.2 | 6.5
CCCCCCCC(N)CC(=O)O (stereo not given) | -24.2 | -44.2% | -15.8 | -0.7 | -36.6 | -8.05
O=C(Cc1ccc2c(c1)OCO2)c1cn(C(=O)Cc2ccc3c(c2)OCO3)c2ccccc12 | 18.7 | 5.9% | 5.4 | 14.8 | 0.35 | 26.4
COc1ccc2c(c1O)[C@@]13CCCC=C1[C@@H](C2)[N+](C)(C)CC3 | 22.4 | 13.7% | -19.9 | 15.8 | -1.35 | -29.6
c1ccc(N2CCN(c3ccccc3)CC2)cc1 | -31.7 | -8.35% | -1.15 | -57.5 | 37.8 | 13.8
O=c1c2cc(Br)cc(Br)c2nc(CCCl)n1-c1ccc(O)c([N+](=O)[O-])c1 | -2 | 15.8% | -9.95 | 16.3 | -7.5 | -0.8
FC(F)(F)c1ccc2c(c1)N(CCCl)c1ccccc1S2 | 4.3 | -8.05% | -2.4 | -79.2 | 1.5 | -4.6
O=P(CCP(=O)(c1ccccc1)c1ccccc1)(c1ccccc1)c1ccccc1 | -17.6 | -23.1% | -0.5 | 26.2 | 3.2 | 3.75
O=C(CCC1C(=O)NC(=S)NC1=O)c1ccc2ccccc2c1 | 14.7 | 17.8% | -12.2 | 5.3 | -7.95 | -8.15
Cc1ccc(C)c(C(C)NC2=NCCO2)c1 (stereo not given) | -3.95 | -7.95% | -11.7 | 1.2 | -9.9 | 19
N.N.N.N.N.NC(=O)c1nn[n-]n1.[Cl-].[Co+3] | -27.2 | -3% | -9.45 | 0 | -27.3 | -17.1
O=C(Nc1ccccc1F)C(Cl)(Cl)Cl | 6.55 | -5.2% | 9.3 | -5 | 16.7 | 26.2
CC1(c2cccc(N(CCCl)CCCl)c2)NC(=O)NC1=O (stereo not given) | 25.1 | 27.4% | 13.2 | 3.9 | 19.9 | 40.4
Cc1ccc(NC(=O)CCc2ccc(N3C(N)=NC(N)=NC3(C)C)cc2Cl)cc1S(=O)(=O)F | 54.6 | 72.3% (active) | 64.2 | -5.25 | -25.9 | 15
N.N.N.N.N.N.O=N[O-].[Br-].[Co+3].[Co+3].[OH3+].[OH3+] | 7.15 | 9.25% | -15.4 | 15.9 | 6.25 | -7.9
O=C(Cl)C(Br)Cc1ccccc1 (stereo not given) | 11.9 | -19.4% | 0.95 | 7 | 28.6 | 2.1
CN(C)P(=O)(CC(O)c1ccccc1)N(C)C (stereo not given) | 18.6 | -2.05% | -14.5 | -8.05 | 8.5 | 10.9
CN(C)/N=C(\N)c1nnn(C)n1 | -4.45 | -14.2% | -15.2 | -32.8 | -11.2 | -0.3
